Assay results from PubChem BioAssay (NCATS).
Results filed as inconclusive are left out. A call without a number means that no potency is given here. The source made the active and inactive calls. Calls come from the whole dose curve; as a rule, active = well fitted inhibition curve with a large enough effect; inconclusive = small, poorly fitted or top-dose-only effect; inactive = flat fitted curve, though single readings scatter.

Each compound was assayed on CP256 (assay: qHTS profiling for inhibitors of Plasmodium falciparum proliferation (AID 504749; note: nearly all actives have a fitted effect of over 60% in size)). Details: P. falciparum in erythrocytes, SYBR Green DNA, 72 h; series mostly up to 28.7 µM.
In short: (§1)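 In a 72 h erythrocytic culture (37 C, humidified, 5% CO2) at 2.5% hematocrit and 0.3% starting parasitemia, compounds were tested; SYBR Green I in detergent lysis buffer stained parasite DNA overnight.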
Potency is the fitted concentration of half-maximal effect.

| Structure (SMILES) | Potency |
| --- | --- |
| Cc1cc(-c2ccc(N=Nc3ccc4c(S(=O)(=O)O)cc(S(=O)(=O)O)c(N)c4c3O)c(C)c2)ccc1N=Nc1ccc2c(S(=O)(=O)O)cc(S(=O)(=O)O)c(N)c2c1O | inactive |
| CCC(C(=O)NC(N)=O)c1ccccc1 (centres undefined) | inactive |
| Cn1cc(NC(=O)c2cc(NC(=O)c3cc(NC=O)cn3C)cn2C)cc1C(=O)NCCC(=N)N | 11.2 µM (active) |
| CCc1ncnc2cc(OC)c(OC)cc12 | inactive |
| O=[N+]([O-])c1c(Cl)cccc1-c1c[nH]cc1Cl | inactive |
| C[C@@](Cc1ccc(O)c(O)c1)(NN)C(=O)O | inactive |
| CC(=O)Oc1cc(C(F)(F)F)ccc1C(=O)O | inactive |
| CCCCC | inactive |
| O=P(O)(O)CP(=O)(O)O | inactive |
| CCCCC[C@H](O)/C=C/[C@@H]1[C@H]2C/C(=C/CCCC(=O)O)O[C@H]2C[C@H]1O | inactive |
| C[Si](C)(C)O[Si](C)(C)C | inactive |
| O.O.O.O.O.O.O.O=S(=O)([O-])[O-].[Co+2] | 8.91 µM (active) |
| Cc1c(C)c2c(c(C)c1OC(=O)CCC(=O)O)CC[C@@](C)(CCC[C@H](C)CCC[C@H](C)CCCC(C)C)O2 | inactive |
| CCOC(=O)c1c[nH]c2cc(OCC(C)C)c(OCC(C)C)cc2c1=O | 0.0708 µM (active) |

What follows are compounds tested on CP260 in the same assay as above. Details: P. falciparum in erythrocytes, SYBR Green DNA, 72 h; series mostly up to 28.7 µM.
In short: as §1

| Structure (SMILES) | Potency |
| --- | --- |
| C(=C\c1ccncc1)/c1ccccc1 | inactive |
| CCCCCCCCCCCC(=O)N(CCO)CCO | inactive |
| CC12CCC(C[N+](C)(CCC[N+](C)(C)C)C1)C2(C)C (centres undefined) | inactive |
| F[Si-2](F)(F)(F)(F)F | inactive |
| OCC(O)CO | inactive |
| CCN(CC)CCOc1ccc2nc(N(C)C)sc2c1 | inactive |
| CN1CCc2c(c3ccccc3n2Cc2ccccc2)C1 | inactive |
| Cn1cc(NC(=O)c2cc(NC(=O)c3cc(NC=O)cn3C)cn2C)cc1C(=O)NCCC(=N)N | 12.6 µM (active) |
| Cc1ncc(C[n+]2csc(CCO)c2C)c(N)n1 | inactive |
| O[C@@H]([C@H](O)[C@H](O)CBr)[C@H](O)CBr | inactive |
| CCCCC | inactive |
| O=P(O)(O)CP(=O)(O)O | inactive |
| C[Si](C)(C)O[Si](C)(C)C | inactive |
| O.O.O.O.O.O.O.O=S(=O)([O-])[O-].[Co+2] | 10 µM (active) |
| CCOC(=O)c1c[nH]c2cc(OCC(C)C)c(OCC(C)C)cc2c1=O | 0.0708 µM (active) |
